According to the OligoGym collection:

The sequences below were run against SPESP1 (assay: pooled miR-30 sensor sort-seq; sequence = guide strand). Details: shRNA.
Further: reference of the scale not given here.

In order of rising sensor-assay potency score (higher = more potent):
1. ATGTATTGAATACTGTAGCAGC  -1.16
2. TCCATGTGTAACTAGCTCCTTA  -0.658
3. TATTGAATACTGTAGCAGCTTT  -0.369
4. TAGATGATTCAGTAACAACTGG  -0.346
5. TTAATTTATGTTCTGCTGCTGC  -0.241
6. TTTCTATCGCAGTTTCACCTGA  -0.0302
7. TTGTTTTTAATTTATGTTCTGC  0.0799

What follows are sequences tested against SPINK5 in the same assay as above. Details: shRNA.

In order of rising sensor-assay potency score (higher = more potent):
1. TTGTGCATCCAAGTCTTCCATC  -1.09
2. TTGAAAAAATTTCTTATCCTGG  -0.827
3. TTTAAAATCATCACAATTCAGC  -0.669
4. TTTCTTTTGCTTCTTGCTGGAA  -0.544
5. TTGCTCTTGCTCTTTCTTCTTG  -0.499
6. TTGAGAAGCTCTAACATGGGAT  -0.174
7. TTGTATAGAACTTTCCATCAGC  -0.111
8. TTATTGATGTGCATCTTGCCAT  -0.0441
9. TCTCTTTTGACTTTTGCTCTGG  -0.0301
10. TTTTGTTTCTAGCTCGTGCTTC  0.162
11. TTTTCTTGAAGCTTTGCCCTTT  0.275
12. ATACTCAGCACATTCGTCCTGA  0.519

What follows are sequences tested against SPINK6 in the same assay as above. Details: shRNA.

In order of falling sensor-assay potency score (higher = more potent):
1. TTAGATTCCCGAGTGCAGTAGA  0.5
2. TGAATTAAAGGAATCCACCAGC  -0.148
3. TAAAAAGCAGAAAAGAGCCAGA  -0.281
4. TAGACATACATTGAACTCCTCA  -0.369
5. TTTATTGCCATATGTCTGGCCA  -0.38
6. GAACTCACCACAGTCAACCTGT  -0.413
7. ACAGTCAACCTGTCCTCCCTGA  -0.55
8. TGCTTTAGGCTAATCTTTCCAC  -0.643
9. TTCCCGAGTGCAGTAGACCTTG  -0.732
10. TTAGGCTAATCTTTCCACCACT  -0.87
11. TAATCTTTCCACCACTTTTCAC  -1.05
12. TATTGCCATATGTCTGGCCATC  -1.73

These sequences were tested against SPOCK1 in the same assay as above. Details: shRNA.

In order of falling sensor-assay potency score (higher = more potent):
1. TTCCGCAACTCCTTGTCTGTGC  0.679
2. TCATAGTTCATGTCCAACTTGT  0.349
3. ATATTCTAGGTCATCCAGCAGG  -0.735
4. TTGCACTTGGATGTGTAGGAGT  -0.759
5. TTGTCTGTGCAGGCACTCCTTT  -0.821
6. TTGCACTTGACCAAATTCGAAG  -1.14
7. TATTTGTCCACACACCAGCACT  -1.26
8. TAATCATCGTCTCGAAAGCGGT  -1.33
9. TCCAACTTGTTGAACATCCAGC  -1.54
